ROS inducer – raises reactive oxygen species in U2OS cancer cells | 46,000 tested, 2% active | ROS induction (% of piperlongumine), % at 10 µM | U2OS ROS induction, H2DCF-DA fluorescence; in the data active means ROS induction above about 79%, passing the limit was not always enough; inconclusive means no clear call, values can overlap the other calls
NOMO-1 viab – STK33 inhibitor candidate reducing NOMO-1 cell viability; 37,000 tested, 7.5% active; NOMO-1 AML viability, CellTiter-Glo luminescence, 72 h; AID 2330; inhibition, % (test concentration not listed); in the data active means inhibition above about 80%; inconclusive means no clear call, values can overlap the other calls
YB-1 expr inh – YB-1 expression inhibition. delta delta Cp (YB-1 minus CDIP) (no concentration beside the values). AID 434959. 30,000 tested, 0.37% active. U2OS, qRT-PCR YB-1 vs CDIP delta delta Cp, 16 h; hits give high values; zero = DMSO, each unit about twofold;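 active means delta delta Cp rounded down to an integer at or above 3, about 3 SD of DMSO wells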;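 further: higher means less YB-1 transcript or more CDIP transcript relative to DMSO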
PD-1 reversal – reversal of PD-1 mediated T-cell inhibition | primary human CD4 T cells, PD-L1 beads, CellTiter-Glo 96 h | activation, % (test concentration not listed) | 29,000 tested, under 10 active | AID 2316; call rule not given here
MITF inhib – blocks MITF activity | TRPM1 promoter luciferase, luminescence, 24 h | 37,000 tested, 0.28% active | AID 2240 | inhibition, % (no concentration beside the values); in the data active means inhibition above about 85%; inconclusive means no clear call, values can overlap the other calls; inactive means below about 68%;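 further: human melanocyte line stably carrying TRPM1 promoter luciferase reporter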
Of the large screens only hits and unclear results are named; the others gave an inactive call. The entries come from a sample that favours hits as a whole.

O=C1C(=O)N(Cc2ccco2)C(c2ccc(Cl)cc2)C1C(=O)c1cc2ccccc2o1 (configuration not stated)	none (no result: YB-1 expr inh)
C[C@@H]1CN([C@H](C)CO)C(=O)Cc2cc(NC(=O)C3CC3)ccc2O[C@H]1CN(C)Cc1ccc(C(=O)Nc2ccccc2N)cc1	none
C[C@@H]1CN([C@H](C)CO)C(=O)Cc2cc(NC(=O)Nc3ccc4c(c3)OCO4)ccc2O[C@H]1CN(C)Cc1ccc(Cl)c(Cl)c1	none (no result: PD-1 reversal)
CC(=O)Nc1cccc(-c2nn3c(C)nnc3s2)c1	none
O=C(/C=C/c1ccc(Cl)cc1)Nc1cccc(Cl)c1	NOMO-1 viab 120
C[C@H](CO)N1C[C@H](C)[C@@H](CN(C)C(=O)NC2CCCCC2)Oc2c(NC(=O)Nc3ccc(C(F)(F)F)cc3)cccc2C1=O	NOMO-1 viab 84.6
C[C@H]1CN([C@@H](C)CO)C(=O)c2cc(NC(=O)Nc3cccc4ccccc34)ccc2O[C@@H]1CN(C)Cc1ccc(Oc2ccccc2)cc1	NOMO-1 viab 121
C[C@@H]1CN([C@H](C)CO)C(=O)Cc2cc(NC(=O)Nc3ccc4c(c3)OCO4)ccc2O[C@@H]1CN(C)Cc1ccc(Oc2ccccc2)cc1	NOMO-1 viab 118.8
CC(C)NC(=O)N(C)C[C@@H]1Oc2ccc(NC(=O)Nc3ccc4c(c3)OCO4)cc2CC(=O)N([C@H](C)CO)C[C@H]1C	ROS inducer 126
C[C@@H]1CCCCO[C@@H](CN(C)Cc2ccc(C(=O)Nc3ccccc3N)cc2)[C@@H](C)CN([C@H](C)CO)C(=O)c2cc(NS(=O)(=O)c3ccc(Cl)cc3)ccc2O1	NOMO-1 viab 127
COc1ccc(CN(C)C[C@@H]2Oc3ccc(NC(=O)c4ccncc4)cc3C(=O)N([C@H](C)CO)C[C@H]2C)cc1	ROS inducer 149.3 (no result: PD-1 reversal)
COC(=O)c1cccc2oc3cc(CO)cc(O)c3c(=O)c12	none
C[C@@H]1CN([C@H](C)CO)C(=O)Cc2cc(NC(=O)Nc3ccccc3)ccc2O[C@@H]1CN(C)Cc1ccc(-c2ccccc2)cc1	NOMO-1 viab 107
O=C(N/N=C/c1ccc2ccccc2n1)c1ccccc1O	none (no result: NOMO-1 viab, PD-1 reversal, MITF inhib)
C[C@@H]1CN([C@@H](C)CO)C(=O)c2cccc(NC(=O)Nc3ccc4c(c3)OCO4)c2O[C@@H]1CN(C)Cc1ccccc1	none (no result: PD-1 reversal)
CNC[C@@H]1Oc2ccc(NC(=O)NC(C)C)cc2CC(=O)N([C@@H](C)CO)C[C@@H]1C	none (no result: PD-1 reversal)
COC(=O)[C@H](Cc1ccc(O)cc1)NC(=O)c1cccc(Cl)c1	NOMO-1 viab 110.4
C[C@@H]1CN([C@H](C)CO)C(=O)c2cccc(NC(=O)Nc3ccccc3)c2O[C@@H]1CN(C)Cc1ccc(C(=O)O)cc1	none (no result: PD-1 reversal)
CCC(=O)c1cn(CC(=O)Nc2cccc(C(F)(F)F)c2)c2ccccc12	none (no result: ROS inducer, YB-1 expr inh, PD-1 reversal)
C[C@@H]1CN([C@H](C)CO)C(=O)c2cc(NC(=O)Nc3ccc(C(F)(F)F)cc3)ccc2O[C@@H]1CN(C)C(=O)Nc1ccc(C(F)(F)F)cc1	NOMO-1 viab 94.0 (no result: PD-1 reversal)
COc1cc(C(=O)NCc2cccnc2)ccc1OCc1ccc(Cl)cc1	none (no result: NOMO-1 viab, YB-1 expr inh, PD-1 reversal, MITF inhib)
Cc1ccc2nc(-c3ccc(NC(=O)COc4ccc([N+](=O)[O-])cc4)cc3)sc2c1	none (no result: ROS inducer, YB-1 expr inh, PD-1 reversal)
C[C@@H]1CN([C@H](C)CO)C(=O)c2cc(NC(=O)c3ccncc3)ccc2O[C@H]1CN(C)Cc1ccc(-c2ccccc2)cc1	NOMO-1 viab 93.0
C[C@H]1CN([C@@H](C)CO)C(=O)Cc2cc(NS(=O)(=O)c3ccc(Cl)cc3)ccc2O[C@H]1CN(C)CC1CCCCC1	NOMO-1 viab 135
C=C1C(=O)OC2/C=C(\CO)C(OC(C)=O)C/C=C(/C)CC(OC(=O)/C(C)=C\CO)C12 (configuration not stated)	NOMO-1 viab 121.1, YB-1 expr inh 4.73
C[C@H](CO)N1C[C@H](C)[C@@H](CN(C)C(=O)Nc2ccc(C(F)(F)F)cc2)Oc2ccc(NC(=O)C3CC3)cc2C1=O	YB-1 expr inh 3.3
CS(=O)(=O)N(CC(=O)Nc1ccc(F)c(F)c1)c1ccc(Br)cc1	none (no result: YB-1 expr inh)
O=C(CN1C(=O)C2C3C=CC(C4CC34)C2C1=O)Nc1ccc(Oc2ccc(Br)cc2)cc1 (configuration not stated)	NOMO-1 viab 85.7 (no result: YB-1 expr inh)
C[C@@H]1CN([C@H](C)CO)C(=O)c2cccc(NC(=O)Nc3ccc(F)cc3)c2O[C@H]1CN(C)S(=O)(=O)c1cccs1	none
CCN1CCN(c2nc(-c3ccc(C(C)(C)C)cc3)nc3ccccc23)CC1	none (no result: NOMO-1 viab, YB-1 expr inh, PD-1 reversal, MITF inhib)
C[C@@H]1CN([C@@H](C)CO)C(=O)c2cccc(NC(=O)Nc3ccc4c(c3)OCO4)c2O[C@H]1CN(C)Cc1ccccc1	NOMO-1 viab 107
C[C@@H]1CN([C@@H](C)CO)C(=O)c2cc(NS(=O)(=O)c3cn(C)cn3)ccc2O[C@@H]1CN(C)S(=O)(=O)c1cn(C)cn1	none
C[C@@H]1CN([C@H](C)CO)C(=O)c2cc(NC(=O)C3CCCCC3)ccc2O[C@H]1CN(C)Cc1ccc(Oc2ccccc2)cc1	none
COC(=O)c1cccc(NC(=O)CN(c2cccc(F)c2)S(C)(=O)=O)c1C	NOMO-1 viab 98 (no result: ROS inducer, YB-1 expr inh, PD-1 reversal)
Cn1c(SCC(=O)n2c3c(c4ccccc42)CCCC3)nnc1-c1ccco1	NOMO-1 viab 109.0 (no result: YB-1 expr inh)
